# Screens: PubChem, National Center for Advancing Translational Sciences (NCATS)
# Shown is part of a subset that was picked to be rich in hits.
# S-ASM inh: human S-ASM enzyme inhibition | P17405 | placental ASM, HMU-PC fluorogenic substrate, 60 min | Potency, µM (doses to about 57.5 µM), for the others: at the top dose activity change, negative = inhibition, hits mostly inhibitors | 340,000 tested, 0.006% active | AID 504937; also: potency is read from the fitted curve at half-maximal effect
#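 qHTS format. ASM enzyme prepared from human placenta hydrolyses the fluorogenic substrate HMU-PC0 (9 uM final) over 60 min at 37 °C after a 10 min compound preincubation.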
# RGS4 inhibitor: blocks human RGS4-accelerated GTP hydrolysis; P49798; Transcreener GDP fluorescence polarization, RGS4-accelerated GTP hydrolysis; Potency, µM (doses to about 114 µM), for the others: at the top dose activity change, negative = inhibition, most hits filed as inhibitors; 390,000 tested, 0.039% active; also: potency is read from the fitted curve at half-maximal effect; % is scaled to controls: 0 for no effect and ±100 for the full control effect; nearly all actives have a fitted effect of over 75% in size
# Target sequence (P49798 whole entry, looked up): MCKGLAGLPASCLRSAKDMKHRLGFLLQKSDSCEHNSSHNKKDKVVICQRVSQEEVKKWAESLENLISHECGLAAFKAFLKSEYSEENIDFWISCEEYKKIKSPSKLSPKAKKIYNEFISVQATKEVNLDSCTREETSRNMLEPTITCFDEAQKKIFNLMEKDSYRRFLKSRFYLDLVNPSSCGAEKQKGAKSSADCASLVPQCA
#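 MLSMR compounds (23 nl, pin-transferred) preincubated 10 min at room temperature with a 500nM (2x) first reagent, then RGS4 at 900nM (2x) plus Transcreener GDP mix added; fluorescence polarization (620/688 nm) read before and after 90 min at 30 °C.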
# LDHA inh: inhibitors of human lactate dehydrogenase A | P00338 | purified LDHA, NADH/diaphorase-resazurin fluorescence; stronger effect = lower value | activity change, % (values are at about 110 or 230 µM) | 480,000 tested, 0.15% active | AID 1347041; in the data active = activity change below about -30%; inconclusive = mostly about -25% to -30%;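 also: plate controls were DMSO wells for no effect and wells without enzyme for full effect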
#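 Human LDH5 at 2 nM final in Tris HCl pH 7.4 with 0.06 mM NADH and 0.2 mM pyruvate, reacted 5 minutes at room temperature. Remaining NADH coupled via diaphorase/resazurin; resorufin fluorescence read at 0 and 20 minutes, normalized to enzyme-free and DMSO wells.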
# Mito fusion act: mitochondrial division inhibition or fusion activation; S. cerevisiae fusion-defective mutant growth rescue, CellTiterGlo 48 h; Potency, µM (doses to about 46.1 µM), without a hit: at the highest dose growth rescue (activation), most hits filed as activators; 320,000 tested, 0.23% active; also: potency is read from the fitted curve at half-maximal effect; % of control where 0% means no effect; nearly all actives have a fitted effect of over 45% in size
#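 Luminescent cell viability in 1536-well qHTS format served as the measure of rescued growth in ts fusion-mutant S. cerevisiae cultured on non-fermentable YPEG for 48 hours at 37C.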
# IDH1 R132H inh: blocks human mutant IDH1 R132H enzyme; Potency, µM (doses to about 76.6 µM), inactives show top-dose activity change, negative = inhibition, hits mostly inhibitors; IDH1-R132H enzyme, NADPH consumption, diaphorase/resazurin fluorescence; AID 602179; O75874; 390,000 tested, 0.093% active; also: potency is read from the fitted curve at half-maximal effect; % is scaled to controls: 0 for no effect and ±100 for the full control effect; nearly all actives have a fitted effect of over 65% in size
# Target sequence (O75874 whole entry R132H, stated change not applied): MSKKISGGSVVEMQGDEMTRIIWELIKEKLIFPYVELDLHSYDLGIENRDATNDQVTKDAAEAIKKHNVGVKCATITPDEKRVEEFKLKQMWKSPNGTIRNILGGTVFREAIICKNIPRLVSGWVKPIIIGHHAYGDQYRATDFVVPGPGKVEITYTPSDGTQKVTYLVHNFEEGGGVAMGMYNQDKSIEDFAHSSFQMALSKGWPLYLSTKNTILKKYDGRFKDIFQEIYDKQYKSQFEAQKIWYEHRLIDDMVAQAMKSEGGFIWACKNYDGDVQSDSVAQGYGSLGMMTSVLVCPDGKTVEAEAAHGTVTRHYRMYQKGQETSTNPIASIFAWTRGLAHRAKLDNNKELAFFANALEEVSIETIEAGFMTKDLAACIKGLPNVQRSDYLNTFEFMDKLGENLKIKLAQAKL
#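 IDH1-R132H (0.5 ug/mL dispensed) in pH 7.5 Tris buffer was preincubated 30 min with compound, then given a substrate mix of 0.016 mM NADPH and 2 mM alpha-KG for 80 min at room temperature; remaining NADPH was read by diaphorase/resazurin fluorescence.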
# ClpP mod: qHTS Assay for Activators of ClpP; purified B. subtilis ClpP, FRET peptide cleavage, 20 min; Potency, µM (top dose mostly 57.5 µM), for inactives: at the highest dose activity change, negative = active; 340,000 tested, 1.9% active; active = well fitted falling curve with a large enough effect; inconclusive = small, poorly fitted or top-dose-only effect; inactive = no such curve, though single readings can be large or run the other way; also: potency is read from the fitted curve at half-maximal effect; the source files actives as falling curves though it sought activators and does not explain the sign; nearly all actives have a fitted effect of over 65% in size
#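 Purified B. subtilis ClpP, 10 microg/mL final in Tris/HCl pH8 with KCl, BSA, glycerol and Tween-20, cleaved an Abz/nitrotyrosine-quenched decapeptide. Fluorescence (ex 320, em 430) was read at 0 and 20 min at room temperature. Delta was normalized to 5.8 microM ADEP and DMSO/no-enzyme controls.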
# An asterisk follows results filed as active; u = inconclusive; x = not tested or not shown; ! = repeats disagree; [ ] = remark or other dose. Unless noted, calls follow the shape of the dose curve; as a rule, active = well fitted curve in the direction sought with a large enough effect; inconclusive = small, poorly fitted or top-dose-only effect, or another doubt; inactive = no such curve, though single readings can be large; an effect the other way counts as inactive or inconclusive.
SMILES,S-ASM inh,RGS4 inhibitor,LDHA inh,Mito fusion act,IDH1 R132H inh,ClpP mod
CN(C)c1oc(-c2ccccc2Cl)nc1P(=O)(c1ccccc1)c1ccccc1,19%,-13%,-6,19%,-8%,20µM*
CCCCCc1nc(N)c(C#N)c(-c2ccco2)c1CCCC,20%,-30%,-1,3%,6%,25µM*
CC(=O)N1CCn2c3c(c4cc(C)ccc42)CCCC31 (stereo not drawn),-1%,1%,2,-16%,-1%,u
CCOc1ccc(S(=O)(=O)NCCC(=O)N(C)CC(=O)Nc2cccc(OC)c2)cc1,x,x,-6,x,x,x
O=C(CN1CCCCCC1)Nc1ccc([N+](=O)[O-])cc1Cl,-3%,-7%,-2,-3%,7%,10µM*
CCc1nnc(NS(=O)(=O)c2ccc(NC(=O)c3ccccc3)cc2)s1,12%,-18%,-6,-5%,-10%,0%
C=C(C)Cn1c(SCC(=O)Nc2ccccc2)nc2c1c(=O)n(C)c(=O)n2C,x,x,-12,x,x,x
O=C(NCCO)c1ccc2[nH]c3ccccc3c2c1,3%,22%,0,-6%,8%,25µM*
Cc1cc(-c2ccc(C)c(S(=O)(=O)Nc3cccc(C)n3)c2)on1,x,13%,-5,x,-12%,32µM*
CC1(C(=O)NC2CCCCC2)Cc2ccccc2C(=O)N1Cc1ccccc1Cl (stereo not drawn),x,20%,-9,x,x,32µM*
CC(C)(C)c1nnc(NC(=O)NS(=O)(=O)c2ccccc2)s1,6%,4%,-5,-3%,4%,20µM*
Cc1sc(-c2cc3ccccc3oc2=O)nc1-c1ccc(Cl)cc1,x,-17%,1,x,0%,32µM*
Cc1ccc(CC(=O)NCCc2c[nH]c3ccccc23)cc1,x,x,-2,x,x,x
COC(=O)c1ccccc1-c1c2ccc(=N)cc-2oc2cc(N)ccc12,-19%,u,-58*,5%,u,x
CSc1ccc(/C=N/NC(=O)c2ccc(C)c(C)c2)cc1,3%,u,-48*,-8%,2%,u
CNc1c(NC(=O)NCc2ccc(F)cc2)c(=O)oc2ccccc12,x,x,-8,x,x,x
CCc1ccc(/C=N/NC(=O)c2cc(C)on2)s1,5%,16%,-5,-6%,1%,2.8µM*
Cc1cccnc1NC(=O)Nc1cccc2ccccc12,2%,-21%,18,-1%,1%,25µM*
Cc1ccc(NC(=O)CSc2nc(O)cc(=O)n2-c2ccc(C)cc2)cc1,1%,7%,-2,13%,-4%,1%
N#Cc1cnn2c(-c3ccccc3)ccnc12,123%,-24%,2,3%,0%,25µM*
O=c1[nH]c(/C=C/c2ccccc2)c([N+](=O)[O-])c(=O)[nH]1,-3%,-48%,-2,1%,-23%,1%
O=C1OC2C3CC(C2Sc2ccccc2)C(C(=O)O)C13 (stereo not drawn),x,x,0,x,x,x
c1ccc2c(c1)sc[n+]2CCC1CCCCC1,x,x,x,x,x,-4%
COc1ccc2oc(-c3ccccc3)c(C(N)=O)c2c1,4%,4%,-2,1%,2%,32µM*
COc1ccccc1C(=O)CSc1nnc(Nc2cccc(C)c2C)s1,x,x,7,x,x,x
SMILES,S-ASM inh,RGS4 inhibitor,LDHA inh,Mito fusion act,IDH1 R132H inh,ClpP mod
O=C(Nc1cccc(C(F)(F)F)c1)C1=CCN(Cc2ccc(F)cc2)CC1,x,x,3,x,x,x
CC(C)CCC(C(=O)O)C(C)CC(=O)NC1CCCCC1 (stereo not drawn),2%,11%,-2,2%,1%,0%
CCN(CC)CCCn1c(=S)[nH]c2ncccc2c1=O,13%,-22%,2,2%,10%,32µM*
COc1ccccc1CN(Cc1cc2cc3c(cc2[nH]c1=O)OCCO3)Cc1nnnn1Cc1ccco1,88%,u,31,3%,-15%,28µM*
COc1cc(Cn2c(=O)oc3ccc(C)cc32)ccc1OCCC(C)C,x,-18%,0,x,14%,-1%
CC(NC(=O)c1cccc(S(=O)(=O)N2CCN(Cc3ccccc3)CC2)c1)c1ccc(Br)cc1 (stereo not drawn),-1%,-2%,-2,3%,-4%,25µM*
COc1ccccc1C(=O)N1CCN(c2nc3nc(C)ccc3o2)CC1,x,x,2,x,x,x
O=C(N/N=C/c1sc(=O)n(Cc2ccc(Br)cc2)c1Cl)c1ccco1,-1%,u,-46*,-3%,-6%,x
CC(NC(=O)NCC1CCCC1)C(=O)NC(C)(C)C (stereo not drawn),x,x,-8,x,x,x
CCCCc1ccc(S(=O)(=O)Nc2ccc(C)c(NS(C)(=O)=O)c2)cc1,-7%,-6%,-5,8%,-1%,1%
CNc1oc(-c2cccs2)nc1C#N,169%,4%,-1,-1%,-3%,-48%
CCOc1ccccc1N(C)S(=O)(=O)c1ccc2[nH]cc(C(=O)N(CCOC)CCOC)c(=O)c2c1,16%,-33%[56.9 µM],-7,-1%,-5%,x
O=C(NCCOc1ccccc1)c1cc(C(=O)NCCOc2ccccc2)cc([N+](=O)[O-])c1,-7%,1%,-45*,-1%,5%,-3%
CCOC(=O)COc1ccc2c(=O)c(Oc3ccccc3Br)coc2c1,x,x,-2,x,x,x
COc1ccc(C2CC(=O)N(c3sc4c(c3C#N)CCCC4)C3=C2C(=O)CCC3)cc1 (stereo not drawn),x,x,2,x,x,x
N#C/C(=C\c1ccccc1OCc1ccc2ccccc2c1)c1nc2ccccc2[nH]1,x,x,4,x,x,x
CCN1CCN(CCCNC(=O)c2cc3c(=O)[nH]c4ccccc4c3s2)CC1,-3%,-9%,-3,2%,5%,8.9µM*
Cc1ccccc1NC(=O)CN1C(=O)NC(C)(c2ccc3c(c2)OCO3)C1=O (stereo not drawn),-1%,-4%,-8,-2%,5%,16µM*
CNc1oc(-c2ccco2)nc1C#N,4%,9%,-10,-3%,1%,u
O=C(c1ccc(Cl)c(S(=O)(=O)N2CCOCC2)c1)N(Cc1nnc(-c2ccccc2Cl)o1)C1CC1,0%,-11%,-1,-3%,5%,22µM*
CCOc1ccccc1C(=O)Nc1cc2c(cc1N1CCCC1)n(CC)c(=O)n2CC,-9%,-22%,6,6%,46µM*,3%
O=C(c1ccc(Cl)cc1)C1CCCN(Cc2cccn2-c2cccnc2)C1 (stereo not drawn),2%,17%,-8,-2%,19%,x
O=C(NCc1cccnc1)C1CCC(c2ccc(Cl)cc2)CC1 (stereo not drawn),2%,-15%,-7,-4%,14%,28µM*
O=C(NCc1ccc(F)cc1)c1ccccc1OCc1ccccc1,-5%,-13%,-8,18µM*,2%,-2%
Cc1cc(C(=O)CSc2nc(N)cc(=O)[nH]2)c(C)n1-c1ccc(OC(F)F)cc1,-4%,0%,-7,-3%,-1%,32µM*
CC(=O)NCCn1c(SCC(=O)NC2CCCCC2)nc2ccccc2c1=O,13%,19%,-4,-1%,1%,32µM*
